According to PubChem BioAssay (NCATS):
Inconclusive results are not listed. Active and inactive are the calls of the source. Calls follow the shape of the dose curve; as a rule, active = well fitted cell-killing curve with a large enough effect; inconclusive = small, poorly fitted or top-dose-only effect, or effect the other way; inactive = no such curve, though single readings can be large or run the other way.

Experiment: Quantitative High-Throughput drug screen in 47 multiple myeloma cell lines against the NCATS MIPE library collection: XG6_PLB cell viability assay (AID 1919865); also: nearly all actives have a fitted effect of over 40% in size
Settings: XG6 myeloma viability, CellTiter-Glo ATP luminescence, 48 h; series mostly up to 45.8 µM
In short: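 ATP-based luminescence (CellTiter-Glo, 5 min RT incubation) quantified surviving cells following two days' treatment with MIPE 4.0 agents at 37 °C, 5% CO2.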
Potency is read from the fitted curve at half-maximal effect.

SMILES	Potency
CC(C)(O)c1cc2nc(-c3cnc(N)nc3)nc(N3CCOCC3)c2s1	264 nM (active)
O=C(C=Cc1c(C(=O)O)[nH]c2cc(Cl)cc(Cl)c12)Nc1ccccc1	inactive
Cc1[nH]c2ccccc2c1CCNCc1ccc(C=CC(=O)NO)cc1	148 nM (active)
COc1cccc(Nc2c(C(N)=O)cnc3c(C)cc(S(=O)(=O)c4cccc(C(=O)N(C)C)c4)cc23)c1	inactive
Cc1cc(Nc2cc(N3CCN(C)CC3)nc(C=Cc3ccccc3)n2)n[nH]1	9590 nM (active)
CC(C)[C@H](C(=O)Nc1ccc(C(=O)NO)cc1)c1ccccc1	2350 nM (active)
Nc1ccn([C@@H]2O[C@H](CO)[C@H](O)C2(F)F)c(=O)n1	74.3 nM (active)
CN(C)c1nc(Cc2ccc(NC(=O)c3ccc4ccccc4c3)cc2)nc(Cl)c1CC(=O)O	inactive
Cc1ccc(CN2CCNCC2)cc1NC(=O)CNc1ccc(F)c(F)c1	inactive
CCCCN1CCC(CNC(=O)c2c3n(c4ccccc24)CCCO3)CC1	833 nM (active)
COC(=O)Nc1nc2ccc(C(=O)c3ccc(F)cc3)cc2[nH]1	469 nM (active)
O=C(CCCCCCC(=O)Nc1ccc([C@H]2O[C@@H](CSc3nc(-c4ccccc4)c(-c4ccccc4)o3)C[C@@H](c3ccc(CO)cc3)O2)cc1)NO	14800 nM (active)
Nc1ccc(S(=O)(=O)Nc2ncccn2)cc1	inactive
CC(=O)Nc1sc2c(c1-c1nc3ccccc3s1)CNC2	9350 nM (active)
COc1cc2ncn(-c3cc(OCc4ccccc4C(F)(F)F)c(C(N)=O)s3)c2cc1OC	1660 nM (active)
